PubChem BioAssay
Active and inactive are the calls of the source.

Key:
[1] = A549 cell viability effects, profiling panel, calcein-AM fluorescence, 48 h, basal (AID 1162); settings: higher = more signal
[2] = adipocyte viability effects, profiling panel, cell-based, 3T3-L1 adipocytes, calcein-AM fluorescence, 48 h, basal (AID 1163); settings: 3T3-L1 adipocytes viability, higher = more signal
[3] = HepG2 cell viability effects, profiling panel, calcein-AM fluorescence, 48 h, basal (AID 1164); settings: higher = more signal
[4] = MM1S cell viability effects, profiling panel, calcein-AM fluorescence, 48 h, basal (AID 1165); settings: higher = more signal;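 further: viability of MM1S multiple myeloma cells under basal unstimulated conditions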
[5] = basal RPMI8226 viability, no added stimulus, profiling panel, cell-based, calcein-AM fluorescence, 48 h, PK04 Diversity Set (AID 1166); settings: RPMI8226 myeloma viability, higher = more signal;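 further: cells grown under basal conditions without added stimulus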
[6] = basal HepG2 mitochondrial membrane potential changes, profiling panel, cell-based, JC-1 fluorescence, 24 h, 100 nL compound (AID 1167); settings: higher = more signal
[7] = basal 3T3-L1 adipocyte mitochondrial potential changes, profiling panel, cell-based, JC-1 fluorescence, 3T3-L1 adipocytes, 24 h, 100 nL compound (AID 1168); settings: JC-1 mitochondrial fluorescence, higher = more signal, called active from +8 up or from −8 down
[8] = basal RPMI8226 mitochondrial membrane potential changes, profiling panel, cell-based, JC-1 fluorescence, 24 h, 100 nL compound (AID 1169); settings: RPMI8226 myeloma, JC-1 mitochondrial potential fluorescence, higher = more signal
[9] = basal MM1S mitochondrial membrane potential changes, profiling panel, cell-based, JC-1 fluorescence, 24 h, 100 nL compound (AID 1170); settings: higher = more signal
[10] = A549 lung cancer cell viability effects, profiling panel, resazurin fluorescence, 24 h, PK04 Diversity Set (AID 1171); settings: higher = more signal, called active from +8 up or from −8 down
Further: test concentration not given here.

SMILES | z-score [1] | z-score [2] | z-score [3] | z-score [4] | z-score [5] | z-score [6] | z-score [7] | z-score [8] | z-score [9] | z-score [10]
C[C@]1(C(=O)NCCN2CCOCC2)c2ccccc2C(=O)N(Cc2cc(F)cc(C(F)(F)F)c2)[C@H]1c1ccc(CO)cc1 | 0.13 | -0.35 | 0.545 | -0.89 | 0.231 | 2.36 | 0.835 (inactive) | 0.695 | -0.714 | 0.693 (inactive)
COCC1=C2[C@@H](CCc3ccccc3)OB(O)C[C@@H]2[C@@H]2C(=O)N(C)C(=O)[C@@H]2C1 | -0.0482 | -0.184 | -0.187 | -0.145 | -0.126 | -1.54 | 0.176 (inactive) | -0.0658 | -0.239 | -0.425 (inactive)
COc1ccc(C(O)C2C=CC3C(=O)N(c4ccccc4)C(=O)C3N2Nc2ccc(C(C)C)cc2)c2ccccc12 (stereo not given) | 0.181 | -0.946 | 0.301 | -0.419 | 0.129 | -0.783 | 0.0228 (inactive) | -0.293 | -0.154 | -0.64 (inactive)
C=C[C@@H](C)[C@@H](OC(=O)Nc1ccc(SC)cc1)c1ccc(OCCO)cc1 | -0.555 | 0.248 | -1.37 | -1.08 | -0.425 | -2.54 | -0.75 (inactive) | -0.15 | -0.434 | 0.491 (inactive)
CC(C)[C@H]1NC(=O)[C@@]23C(=O)N[C@@H](Cc4ccccc4)C2[C@H](C)[C@@]2(C)O[C@H]2C3/C=C/C/C=C\CNC(=O)[C@H](Cc2ccccc2)NC1=O (stereo not given in full) | 0.716 | -0.144 | 0.42 | -1.08 | -1.39 | 0.5 | -0.769 (inactive) | -0.132 | 0.623 | -0.739 (inactive)
CC1(C)C(=O)C(c2ccccc2)=C2CN3C(=O)N(CCc4ccccc4)C(=O)C3(Cc3ccc(C(F)(F)F)cc3)C=C21 (stereo not given) | -0.902 | -0.586 | 0.409 | -1.49 | -1.75 | -2.08 | -2 (inactive) | -0.00804 | -0.421 | 0.43 (inactive)
COC(=O)C(CC#Cc1ccc2c(c1)[C@]1(C(=O)N2)[C@H](C(=O)Nc2nc3ccccc3s2)[C@H]2C(=O)O[C@H](c3ccccc3)[C@H](c3ccccc3)N2[C@@H]1c1ccc(OCCO)cc1)C(=O)OC | 0.686 | 1.18 | 1.64 | -0.82 | -1.97 | -3.2 | 1.59 (inactive) | -1 | -0.693 | 0.0002 (inactive)
CO[C@H]1O[C@H](CO)[C@@H](OC(=O)c2ccc(Br)cc2)[C@@H]2OC(=O)[C@H](Cc3ccccc3)C/C=C/C[C@@H](Cc3ccccc3)C(=O)O[C@@H]12 | 1.77 | 0.863 | 0.857 | -0.389 | 0.0226 | -0.0867 | -1.37 (inactive) | 0.796 | -0.823 | -1 (inactive)
C=CCN1C(=O)[C@]2(O[C@H](CCO)[C@@H]([Si](C)(C)c3ccc(OC)cc3)[C@@H]2C)c2cc(NC(=O)c3ccc(OC)cc3)ccc21 | -3.78 | -0.562 | -4.65 | -2.69 | -4.38 | -0.446 | 0.96 (inactive) | -0.953 | -2.2 | -3.7 (inactive)
[N-]=[N+]=NCc1ccccc1[C@@H]1OC(c2ccc(OCCCO)cc2)=N[C@]1(Cc1ccccc1N=[N+]=[N-])C(=O)NCCN1CCOCC1 | 0.0239 | 0.727 | 0.695 | -1.17 | -1.09 | 0.988 | 0.564 (inactive) | -0.96 | -0.212 | 0.162 (inactive)
C=CCC(OC(C)=O)[C@@H]1[C@@H](N(Cc2cccc3ccccc23)C(=O)Cc2ccc(F)cc2)c2cc(OCCCO)ccc2N1C(=O)c1ccc(-c2ccccc2)cc1 (stereo not given in full) | -0.546 | 0.905 | 0.111 | 0.867 | -0.61 | 1.35 | -0.389 (inactive) | -0.104 | 0.302 | 0.736 (inactive)
CC(C)C(=C=CC[C@@H](O)c1cccc(OCCO)c1)C[C@@H](O)COCc1ccccc1 | 1.05 | 1.32 | 0.512 | 0.0108 | 0.442 | 0.427 | 0.686 (inactive) | 0.46 | -0.794 | 0.151 (inactive)
Cc1ccc(C(C)CC(O)C2C=CC3C(=O)N(c4ccccc4)C(=O)C3N2Nc2ccc(C#N)cc2)o1 (stereo not given) | 0.491 | -0.0968 | 0.459 | -3.7 | -0.355 | 0.175 | -0.155 (inactive) | -1.05 | -1.2 | -1.17 (inactive)
C=C(C(=O)CC[C@H](OC(=O)c1ccccc1-c1ccccc1C(=O)O)c1ccccc1OCCO)C(C)C | 0.301 | 1.72 | 0.255 | -3.44 | -2.35 | -0.266 | 0.585 (inactive) | -0.636 | 0.63 | 0.109 (inactive)
COCCOC(=O)N1C(=O)[C@@]2(c3cc(C#CCC(C(=O)OC)C(=O)OC)ccc31)[C@H](C(=O)NC[C@H](O)c1ccccc1)[C@H]1C(=O)O[C@H](c3ccccc3)[C@H](c3ccccc3)N1[C@@H]2c1ccc(O)cc1 | 0.395 | 0.408 | 1.26 | -0.99 | -1.74 | 0.126 | -0.489 (inactive) | -0.39 | -0.491 | -0.227 (inactive)
